According to PubChem BioAssay:
Calls of active or inactive are those of the source. Unless noted, how the calls were made is not given here.

Experiments:
[1] = anti-His antibody binders, primary screen, artefact control for SMM control protein annotation, biochemical, small-molecule microarray, 635 nm fluorescence (AID 1128); details: anti-His Alexa647 antibody binding, higher = more signal;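 further: score merges feature fluorescence with signal-to-noise for each printed compound spot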
[2] = test system: Human papillomavirus type 1a E7 protein (residues 1-88); experiment: HPV1a E7 small-molecule binders, primary screen, biochemical, small-molecule microarray, residues 1-88, 635 nm (AID 1129); details: small-molecule microarray binding, fluorescence 635 nm; higher = more signal
[3] = biological target: Focal adhesion kinase 1 (Homo sapiens) (UniProt Q05397); experiment: small-molecule microarray binders of FAK, primary screen, biochemical, 635/667 nm fluorescence, BSA, DTT (AID 1130); details: PTK2 binding, 635 nm fluorescence, higher = more signal;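 further: composite of spot emission at 667 nm and signal to noise over triplicate slides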
Focal adhesion kinase 1 (Homo sapiens), sequence (Q05397 whole entry, looked up): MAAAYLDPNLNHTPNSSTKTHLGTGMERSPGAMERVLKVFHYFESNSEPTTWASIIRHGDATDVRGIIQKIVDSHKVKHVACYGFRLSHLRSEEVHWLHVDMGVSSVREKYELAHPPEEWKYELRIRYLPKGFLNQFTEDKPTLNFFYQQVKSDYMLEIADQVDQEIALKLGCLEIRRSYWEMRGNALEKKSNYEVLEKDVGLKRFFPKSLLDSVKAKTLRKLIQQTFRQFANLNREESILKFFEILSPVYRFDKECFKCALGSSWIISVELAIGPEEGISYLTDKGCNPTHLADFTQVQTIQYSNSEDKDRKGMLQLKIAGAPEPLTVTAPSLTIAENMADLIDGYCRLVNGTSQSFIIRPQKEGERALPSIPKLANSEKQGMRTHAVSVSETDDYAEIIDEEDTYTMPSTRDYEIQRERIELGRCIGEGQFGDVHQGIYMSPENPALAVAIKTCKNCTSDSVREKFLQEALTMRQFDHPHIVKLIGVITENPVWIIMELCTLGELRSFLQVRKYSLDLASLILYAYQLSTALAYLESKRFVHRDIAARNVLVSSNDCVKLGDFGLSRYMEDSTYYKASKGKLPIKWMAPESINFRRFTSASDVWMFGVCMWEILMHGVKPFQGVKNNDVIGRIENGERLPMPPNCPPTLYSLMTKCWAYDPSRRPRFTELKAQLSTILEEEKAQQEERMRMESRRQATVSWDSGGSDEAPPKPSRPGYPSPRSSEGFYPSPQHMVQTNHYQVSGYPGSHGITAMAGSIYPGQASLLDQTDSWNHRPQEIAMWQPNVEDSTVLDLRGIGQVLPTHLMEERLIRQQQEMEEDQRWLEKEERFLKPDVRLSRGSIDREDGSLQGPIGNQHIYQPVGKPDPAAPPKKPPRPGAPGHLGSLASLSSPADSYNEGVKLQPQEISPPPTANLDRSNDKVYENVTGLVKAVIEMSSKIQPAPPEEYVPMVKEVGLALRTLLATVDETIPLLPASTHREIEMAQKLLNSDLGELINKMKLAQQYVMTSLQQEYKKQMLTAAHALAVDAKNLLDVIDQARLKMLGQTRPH

[4] = test system: Fibrinogen (Alexa647-labelled); experiment: fibrinogen binders on compound microarrays, profiling panel, artefact control for SMM control-protein annotation, biochemical, small-molecule microarray, 635/667 nm fluorescence (AID 1131); details: fibrinogen-A647 binding fluorescence, higher = more signal;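 further: z-score merges 667 nm fluorescence with per-spot signal-to-noise over triplicate slides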
[5] = biological target: Follistatin (Homo sapiens) (UniProt P19883); experiment: follistatin binders on small-molecule microarrays, primary screen, biochemical, small-molecule microarray, 635/667 nm fluorescence (AID 1132); details: FST binding, 635 nm fluorescence, higher = more signal
Follistatin (Homo sapiens), sequence (P19883 whole entry, looked up): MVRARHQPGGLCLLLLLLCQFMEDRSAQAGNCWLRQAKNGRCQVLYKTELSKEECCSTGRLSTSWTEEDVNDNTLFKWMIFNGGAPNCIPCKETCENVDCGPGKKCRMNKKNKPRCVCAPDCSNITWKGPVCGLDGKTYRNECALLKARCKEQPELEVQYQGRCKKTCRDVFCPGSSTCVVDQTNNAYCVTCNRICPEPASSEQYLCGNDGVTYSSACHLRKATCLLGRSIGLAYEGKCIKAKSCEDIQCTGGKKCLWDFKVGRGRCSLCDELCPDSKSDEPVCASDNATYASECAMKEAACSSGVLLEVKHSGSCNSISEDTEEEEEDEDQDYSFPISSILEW

[6] = biological target: Fibroblast growth factor 2 (Homo sapiens) (UniProt P09038); experiment: FGF2 binders on small-molecule microarrays, primary screen, biochemical, small-molecule microarray, 635/667 nm fluorescence (AID 1133); details: small-molecule microarray binding, FGF2, fluorescence 635/667; higher = more signal
Fibroblast growth factor 2 (Homo sapiens), sequence (P09038 whole entry, looked up): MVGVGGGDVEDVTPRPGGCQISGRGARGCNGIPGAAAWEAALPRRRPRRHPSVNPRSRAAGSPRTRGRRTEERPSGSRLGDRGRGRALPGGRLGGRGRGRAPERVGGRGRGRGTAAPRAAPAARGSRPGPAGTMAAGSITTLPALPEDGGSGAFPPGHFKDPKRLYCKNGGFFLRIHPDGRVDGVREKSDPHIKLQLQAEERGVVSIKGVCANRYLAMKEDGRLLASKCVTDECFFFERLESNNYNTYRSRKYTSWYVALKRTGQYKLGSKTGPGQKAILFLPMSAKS

[7] = mitochondrial membrane potential change in A549 cells, profiling panel, cell-based, JC-1 fluorescence, basal, 24 h, 100 nL (AID 1138); details: higher = more signal;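 further: A549 lung adenocarcinoma cells under basal conditions with no added stimulus; test concentration not given here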
Lefty1 = Lefty1 binders on small-molecule microarrays, primary screen, biochemical, small-molecule microarray, 635/667 nm fluorescence (AID 1139); details: small-molecule microarray binding, fluorescence 635/667; higher = more signal
[8] = test system: wheat germ agglutinin (Triticum aestivum), Alexa647-labelled; experiment: wheat germ agglutinin binders on compound microarrays, profiling panel, artefact control for SMM control-protein annotation, biochemical, small-molecule microarray, 635/667 nm fluorescence (AID 1140); details: WGA-A647 binding, 635 nm fluorescence, higher = more signal;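 further: score merges 667 nm feature emission with signal to noise over triplicate slides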
[9] = biological target: Luciferin 4-monooxygenase (Photinus pyralis) (UniProt P08659); experiment: firefly luciferase enzyme inhibitors, primary screen, biochemical, luminescence, purified enzyme, 2006 set (AID 1141); details: SteadyGlo luminescence, 30 min, higher = more signal, called active from +8 up or from −8 down;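 further: cell-free assay with purified firefly luciferase at 100 ng per well in PBS; test concentration not given here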
Luciferin 4-monooxygenase (Photinus pyralis), sequence (P08659 whole entry, looked up): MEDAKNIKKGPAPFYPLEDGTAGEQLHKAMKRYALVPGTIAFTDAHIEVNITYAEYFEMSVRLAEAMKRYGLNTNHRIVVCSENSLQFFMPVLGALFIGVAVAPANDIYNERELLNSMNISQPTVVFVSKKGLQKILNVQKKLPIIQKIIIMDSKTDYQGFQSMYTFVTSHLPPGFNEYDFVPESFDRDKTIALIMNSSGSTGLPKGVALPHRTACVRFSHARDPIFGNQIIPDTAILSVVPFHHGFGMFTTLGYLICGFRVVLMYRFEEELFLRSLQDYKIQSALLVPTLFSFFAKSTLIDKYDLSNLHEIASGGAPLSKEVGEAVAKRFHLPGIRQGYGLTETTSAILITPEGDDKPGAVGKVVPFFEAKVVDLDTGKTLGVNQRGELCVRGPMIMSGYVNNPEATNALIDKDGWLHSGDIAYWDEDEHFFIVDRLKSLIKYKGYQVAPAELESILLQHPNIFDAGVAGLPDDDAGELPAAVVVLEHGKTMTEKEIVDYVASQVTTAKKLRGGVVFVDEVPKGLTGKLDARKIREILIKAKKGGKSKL

[10] = test system: Wnt5a (protein binding on small-molecule microarray); experiment: Wnt5a binders on small-molecule microarray, primary screen, biophysical, 635/667 nm fluorescence (AID 1142); details: 635 nm fluorescence, higher = more signal;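 further: fluorescence read at 667 nm with signal to noise per printed feature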
[11] = cell viability in Huh7 cells, primary screen, cytotoxicity control for HCV replication inhibitor project, CellTiter-Glo luminescence, basal, 48 h (AID 1143); details: Huh7 HCV replicon, higher = more signal, called active from +8 up or from −8 down;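 further: Huh7 hepatoma cells carrying a hepatitis C replication reporter with no stimulus; test concentration not given here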
[12] = P. aeruginosa biofilm formation inhibitors, primary screen, PAO1 strain, BacTiter-Glo luminescence, LB-PBS (AID 1144); details: 12 h, higher = more signal
[13] = CREB reporter modulators without forskolin, primary screen, cell-based, PC12, CRE-LacZ reporter, unstimulated (AID 1145); details: no forskolin, luminescence, 4.5 h, higher = more signal, called active from +8 up or from −8 down
[14] = CREB reporter modulators under forskolin, primary screen, cell-based, PC12, CRE-LacZ reporter, forskolin-stimulated (AID 1146); details: luminescence, 4.5 h, higher = more signal, called active from +8 up or from −8 down;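 further: PC12 cells with 6xCRE LacZ reporter stimulated by forskolin 10 µM; beta-galactosidase reporter signal reflecting CREB driven transcription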
[15] = biological target: Streptavidin (Streptomyces avidinii) (UniProt P22629); experiment: streptavidin binders on small-molecule microarray, primary screen, artefact control for SMM compound annotation, biophysical, 635/667 nm fluorescence (AID 1147); details: streptavidin binding, higher = more signal;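 further: signal reflects streptavidin binding to arrayed compounds as a control protein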
Streptavidin (Streptomyces avidinii), sequence (P22629 whole entry, looked up): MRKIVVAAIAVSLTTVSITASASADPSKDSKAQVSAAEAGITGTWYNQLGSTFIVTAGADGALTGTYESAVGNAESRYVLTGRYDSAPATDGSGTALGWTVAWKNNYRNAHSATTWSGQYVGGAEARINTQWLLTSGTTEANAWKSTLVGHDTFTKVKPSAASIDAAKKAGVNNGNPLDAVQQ

[16] = small-molecule binders of probe aInhba, primary screen, biochemical, small-molecule microarray, 635/667 nm fluorescence (AID 1148); details: higher = more signal;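 further: score merges 667nm spot fluorescence with signal-to-noise for antibody binding to printed compounds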
Torsin-1A (Homo sapiens) [17] = biological target: Torsin-1A (Homo sapiens) (UniProt O14656); experiment: torsin A binders from cell lysate, primary screen, small-molecule microarray, wild-type, 635/667 nm (AID 1149); details: COS7 hTOR1A-WT lysate, 635 nm fluorescence, higher = more signal
Torsin-1A (Homo sapiens), sequence (O14656 whole entry, looked up): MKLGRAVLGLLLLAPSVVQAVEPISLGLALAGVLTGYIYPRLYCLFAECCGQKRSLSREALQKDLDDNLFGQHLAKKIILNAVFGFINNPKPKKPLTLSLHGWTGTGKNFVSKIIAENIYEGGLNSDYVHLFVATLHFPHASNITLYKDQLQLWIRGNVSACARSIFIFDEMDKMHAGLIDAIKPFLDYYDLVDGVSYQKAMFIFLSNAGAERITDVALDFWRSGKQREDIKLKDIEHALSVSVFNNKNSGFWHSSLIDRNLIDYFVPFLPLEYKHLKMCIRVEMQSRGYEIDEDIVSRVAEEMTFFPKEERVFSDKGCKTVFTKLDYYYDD

Torsin-1A (Homo sapiens) [18] = biological target: Torsin-1A (Homo sapiens) (UniProt O14656); experiment: small-molecule binders of mutant TOR1A in lysate, primary screen, cell lysate, small-molecule microarray, COS7 lysate, 635/667 nm fluorescence (AID 1150); details: COS7 hTOR1A mutant lysate, 635 nm fluorescence, higher = more signal;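 further: score pools 667 nm emission and signal to noise measuring lysate protein binding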
[19] = test system: Sonic hedgehog protein (Shh); experiment: small-molecule binders of Shh protein, primary screen, biochemical, small-molecule microarray, 635/667 nm fluorescence (AID 1151); details: small-molecule microarray binding, 635 nm fluorescence; higher = more signal;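 further: Shh protein binding to compounds spotted on small-molecule microarray slides; score combines spot fluorescence intensity with signal-to-noise across triplicate slides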

Row | SMILES | composite z-score [1] | composite z-score [2] | composite z-score [3] | composite z-score [4] | composite z-score [5] | composite z-score [6] | z-score [7] | composite z-score (Lefty1) | composite z-score [8] | z-score [9] | composite z-score [10] | z-score [11] | z-score [12] | z-score [13] | z-score [14] | composite z-score [15] | composite z-score [16] | composite z-score (Torsin-1A (Homo sapiens) [17]) | composite z-score (Torsin-1A (Homo sapiens) [18]) | composite z-score [19]
1 | C=C(COC)/C(=C/C[C@@H](OC(=O)c1ccncc1)c1ccc(CO)o1)c1cnc2ccccc2c1 | 1.87 | 1.22 | 0.268 | 0.973 | 1.47 | 1.61 | -0.557 | 1.67 | 1.56 | -2.96 (inactive) | 0.911 | 0.173 (inactive) | -0.854 (inactive) | -0.611 (inactive) | -0.0377 (inactive) | 1.07 | -0.0136 | 1.86 | 0.962 | 2.46
2 | CCC[C@@H]1C[C@@]1(CCC)[C@@H](NP(=O)(c1ccccc1)c1ccccc1)c1ccc(Cl)cc1 | -0.649 | -0.472 | -0.371 | -0.428 | -0.216 | -0.475 | -1.22 | -0.413 | -0.619 | 1.71 (inactive) | -0.298 | -1.4 (inactive) | 0.22 (inactive) | 0.0007 (inactive) | -0.113 (inactive) | -0.749 | -0.232 | -0.753 | -0.731 | -0.447
3 | COc1ccc([Si](C)(C)[C@@H]2[C@@H](CCn3cc([C@H](O)c4ccccc4)nn3)O[C@]3(C(=O)N(Cc4ccc(N5CCOC5=O)cc4)c4ccccc43)[C@H]2C)cc1 | 0.551 | 1.06 | -0.0646 | 0.851 | 1.07 | 1.04 | 0.708 | 1.14 | 0.616 | 0.82 (inactive) | 0.127 | -3.81 (inactive) | -0.41 (inactive) | -0.0533 (inactive) | -0.0224 (inactive) | 0.204 | -0.128 | 1.15 | 1.14 | 1.85
4 | COc1cc(CO)cc(I)c1O[C@H]1C=C(C(=O)NCCO)C[C@@H](NCc2ccccc2F)[C@@H]1O | 0.271 | 1.17 | 0.0691 | 0.124 | 0.347 | 0.974 | 1.72 | 1.19 | 0.278 | -0.0791 (inactive) | -0.145 | -0.466 (inactive) | -0.251 (inactive) | 9.26 (active) | -1.22 (inactive) | -0.0401 | -0.128 | 0.235 | -0.175 | 0.485
5 | O=C1NC(=O)C2C1C=CC(C(O)c1ccc3c(c1)OCO3)N2Nc1ccccn1 (stereo not given) | 0.942 | 0.256 | 0.0543 | 0.646 | 1.32 | 0.133 | 0.992 | 0.146 | 1.01 | -0.716 (inactive) | 0.141 | -0.259 (inactive) | -1.72 (inactive) | 1.01 (inactive) | 0.689 (inactive) | 0.501 | -0.203 | 0.546 | 0.05 | 0.347
